High-throughput results as filed in PubChem.
In the library only some 2.7% were active in any assay of this set; here they are far more common.
CHT PAM: human CHT allosteric activation; CHT-expressing cells, membrane potential dye, choline EC20; stronger effect = higher value; LV-AA mutant CHT in HEK293 cells; B-score at 10 µM; 310,000 tested, 0.49% active; Q9GZV3;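 active = initial fluorescence not abnormally high and integrated response B-score, plate-corrected, over 3 SD above library mean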
IDE cell activ: activators of human insulin-degrading enzyme in cells; activation, % at 5.96 µM; 340,000 tested, 0.073% active; P14735; AID 493087; HEK cells, FAbeta-B cleavage, fluorescence polarization; 0% vehicle, 100% cell-free pure enzyme wells;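 active = activation above the mean of all tested compounds plus 3 SD, set per screening campaign, cut at about 17% in these data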
IDE cell inh: inhibits human insulin-degrading enzyme in HEK cells | P14735 | FAbetaB cleavage, fluorescence polarization | 320,000 tested, 0.41% active | inhibition, % at 5.59 µM;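 active = percent inhibition above the average of all tested compounds plus 3 SD, set per screening campaign, cut at about 16% in these data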;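 note: IDE supplied by intact live HEK cells; FP after avidin binding of uncleaved biotin substrate so inhibition keeps polarization high; 0% = DMSO wells and 100% = 60 µM reference IDE inhibitor Ii1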
TMEM16A act: mouse TMEM16A channel activation, primary screen; HEK293 TMEM16A/YFP-H148Q/I152L, iodide quench fluorescence; stronger effect = lower value; Q8BHY3; B-score at 10 µM; AID 623877; 340,000 tested, 0.3% active;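 active = fluorescence-ratio B-score plate-corrected deviation score at least 3 library SD below zero, with starting fluorescence score within 5 deviations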;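 note: channel opened by trigger with iodide after compound preincubation; score built on the fluorescence ratio of max minus min over baseline; more negative score means more quench and so TMEM16A activation or potentiation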
Target sequence (Q8BHY3 whole entry, looked up): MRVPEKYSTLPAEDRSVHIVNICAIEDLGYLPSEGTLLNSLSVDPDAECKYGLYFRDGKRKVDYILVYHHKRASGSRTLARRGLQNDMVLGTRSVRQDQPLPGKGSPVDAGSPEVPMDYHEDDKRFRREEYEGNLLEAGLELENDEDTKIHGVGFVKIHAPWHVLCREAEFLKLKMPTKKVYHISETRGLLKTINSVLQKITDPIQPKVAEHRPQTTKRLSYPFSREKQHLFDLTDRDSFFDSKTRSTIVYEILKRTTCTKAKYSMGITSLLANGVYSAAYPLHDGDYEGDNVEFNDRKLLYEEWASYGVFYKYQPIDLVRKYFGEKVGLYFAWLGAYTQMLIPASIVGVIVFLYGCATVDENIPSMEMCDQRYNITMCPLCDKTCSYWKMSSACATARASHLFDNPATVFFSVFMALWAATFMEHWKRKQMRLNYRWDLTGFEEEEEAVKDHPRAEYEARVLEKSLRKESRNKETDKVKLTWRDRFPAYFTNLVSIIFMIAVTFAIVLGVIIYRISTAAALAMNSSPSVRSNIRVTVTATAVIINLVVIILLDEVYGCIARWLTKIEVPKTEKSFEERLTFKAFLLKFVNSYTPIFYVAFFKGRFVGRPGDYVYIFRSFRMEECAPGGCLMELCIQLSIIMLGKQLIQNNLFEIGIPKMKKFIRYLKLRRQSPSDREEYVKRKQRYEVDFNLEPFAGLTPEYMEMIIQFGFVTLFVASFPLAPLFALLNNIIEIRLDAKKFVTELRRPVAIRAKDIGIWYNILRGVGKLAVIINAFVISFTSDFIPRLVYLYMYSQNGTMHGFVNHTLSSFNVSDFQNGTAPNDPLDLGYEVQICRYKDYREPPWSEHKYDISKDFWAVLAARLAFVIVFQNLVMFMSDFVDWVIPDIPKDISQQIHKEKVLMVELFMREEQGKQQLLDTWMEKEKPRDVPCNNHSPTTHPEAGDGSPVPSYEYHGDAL
CHT block: human CHT choline transport inhibition; B-score at 10 µM; 310,000 tested, 0.86% active; Q9GZV3; CHT-expressing cells, membrane potential dye, choline response; stronger effect = lower value; AID 488975;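 active = B-score over 3 SD under the library average, and starting fluorescence ratio not unusually high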;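 note: choline stimulus applied at its EC90 after an EC20 pre-addition; B-score computed on integrated fluorescence ratio after choline addition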
TMEM16A inh: blocks the mouse calcium-activated chloride channel TMEM16A; HEK293 TMEM16A/YFP iodide influx fluorescence, ionomycin; AID 588511; 310,000 tested, 1.2% active; normalized B-score (activity score, 25-100; higher = stronger inhibition) at 10 µM;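 active = ratio plate-corrected score three or more library SD toward inhibition, starting fluorescence score within five deviations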;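 note: score derived from kinetic fluorescence span divided by baseline fluorescence per well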
IDE cell inh cf: confirmation of human insulin-degrading enzyme inhibitors in cells; 1,200 tested, 51% active; shares compounds with IDE cell inh; inhibition, % at 5.59 µM; HEK cells, FAbetaB cleavage, fluorescence polarization; AID 435028;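 active = mean inhibition across triplicate wells above the cutoff set by the earlier primary insulin-degrading enzyme screen, cut at about 16% in these data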;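 note: 0% = DMSO wells and 100% = 60 µM reference IDE inhibitor Ii1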
HEK cytotox: HEK cell cytotoxicity, counter-screen for IDE inhibitors. shares compounds with IDE cell inh. HEK293 cytotoxicity, ATP luminescence. inhibition, % at 5.59 µM. 1,200 tested, 28% active. AID 449730; in the data active = inhibition above about 22%;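 note: 0% = vehicle wells and 100% = reference cytotoxic drug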
CHT block conf: human CHT inhibition, confirmatory screen; CHT-expressing cells, choline membrane potential dye; LV-to-AA substituted CHT, HEK293 cells; shares compounds with CHT block; CHT activity remaining % of control (stronger effect = lower value), % at 10 µM; 2,400 tested, 70% active;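 active = choline transporter activity left, mean of duplicates at 10 µM, below buffer-only control mean minus 3 SD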;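 note: depolarization triggered by choline at its EC90 following an EC20 pre-addition; 0% = hemicholinium-3 full block and 100% = buffer-only control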
HEK293 MPD ctr: CHT inhibitor counter-screen hit in parental HEK293 cells; membrane potential dye, choline response; active = decrease or increase beyond buffer ±3SD; shares compounds with CHT block; AID 493222; 2,400 tested, 4% active; membrane potential ratio readout (active if shifted either direction beyond buffer ±3SD; no single direction) at 10 µM;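 note: parental cells lack the transporter so any hit is non-specific; ratio is peak minus trough fluorescence over baseline after EC90 choline challenge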
* marks the source's active call; other numbers are inactive results; i = inactive; / = not tested or not shown; ! = not active in a repeat.

SMILES	CHT PAM	IDE cell activ	IDE cell inh	TMEM16A act	CHT block	TMEM16A inh	IDE cell inh cf	HEK cytotox	others
Cc1cc2c(cc1C)NP(=S)(c1ccccc1)N2	/	-21	/	i	/	/	/	/
CN(c1ccccc1)P(=O)(N1CC1)N1CC1	/	3	/	i	/	/	/	/
O=c1[nH]c(=O)n(-c2ccccc2)c(O)c1/C=C/C=Nc1ccccc1	i	-26	34*	i	i	i	35*	3
Cc1ccc(N/N=C/c2c(O)n(-c3ccccc3)c(=O)[nH]c2=O)cc1	i	-2	-2	i	i	i	/	/
OCC[N+]12CCC(CC1)C(C(O)(c1ccccc1)c1ccccc1)C2 (stereo not drawn)	i	0	-1	i	i	i	/	/
COc1ccc(-n2nc(C(=O)NCC(=O)N3CCC4(CC3)OCCO4)c3ccccc3c2=O)cc1Cl	i	-2	-3	i	i	i	/	/
COc1ccc(N2C(=O)/C(=C/c3ccc(N(C)C)o3)C(=O)NC2=S)cc1	i	-17	16	i	i	i	/	/
CCc1nc2ccc(Br)cc2c(=O)n1-c1ccccc1C(F)(F)F	i	1	2	i	i	i	/	/
O=C([O-])c1ccc(-[n+]2c(-c3ccccc3)cc(-c3ccccc3)cc2-c2ccccc2)cc1	i	2	-1	i	i	i	/	/
CCCCCCC[n+]1ccc(-c2cc[n+](CCCCCCC)cc2)cc1	i	5	2	i	i	i	/	/
CCCC(=O)NC(Oc1ccccc1Cl)C(Cl)(Cl)Cl (stereo not drawn)	i	0	1	i	-5*	i	/	/	CHT block conf=i;HEK293 MPD ctr=i
CC=C(CC)C1(CC)C(=O)NC(=S)NC1=O	/	0	/	i	/	/	/	/
CCN(CC)c1ccc(/C=C2\C(=O)NC(=S)N(C)C2=O)o1	i	-25	26*	i	i	i	29*	14
CCn1c(P(C)(=O)O)nc2cc(NC(=O)c3ccccc3F)ccc21	i	-6	-3	i	-12*	i	/	/	CHT block conf=i;HEK293 MPD ctr=i
COc1cccc(-n2c(/C=C/c3ccc(O)c(O)c3)nc3ccccc3c2=O)c1	i	-101	160*	i	i	i	26*	17
COC(=O)C1=C(c2cc3ccccc3o2)C[C@@H]2CC[C@H]1N2C(=O)N1CCCCC1	i	-4	-1	i	i	i	/	/
O=c1c2ccccc2nc(/C=C/c2ccc(O)cc2)n1-c1ccc(O)cc1	i	-70	62*	i	i	i	133*	21
Oc1c(Br)cc(Br)cc1Oc1ccc(Br)cc1Br	i	/	-5	/	i	100*	/	/
O=c1[nH]c(=O)n(C2CCCCC2)c(O)c1/C=C/C=Nc1ccccc1	i	-40	21*	i	i	i	42*	8
COc1ccc(-n2c(/C=C/c3ccc(O)cc3)nc3ccccc3c2=O)cc1	i	-34	31*	i	i	i	76*	15
COC(=O)C(Cc1ccc(N(CCCl)CCCl)cc1)N=Cc1ccccc1O (stereo not drawn)	i	0	6	i	i	i	/	/
C[C@]12CC[C@H](O)C[C@@H]1CC[C@@H]1[C@@H]2CC[C@]2(C)[C@@H](C(=O)O)C[C@@H]12	i	-2	0	i	-14*	i	/	/	CHT block conf=i;HEK293 MPD ctr=i
C[N+](C)(C)CCOC(=O)CBr	i	0	0	i	-8*	i	/	/	CHT block conf=-8.4%*;HEK293 MPD ctr=i
COc1ccc(-n2c(-c3ccc(C)cc3)nc3ccccc3c2=O)cc1	i	3	11	-4.9*	i	i	/	/
CC=C(C)C1(CCC)C(=O)NC(=S)NC1=O	/	1	/	i	/	/	/	/
SMILES	CHT PAM	IDE cell activ	IDE cell inh	TMEM16A act	CHT block	TMEM16A inh	IDE cell inh cf	HEK cytotox	others
CC1=CC2/C=C(\C)CCC(O)C(O)/C=C/C(=O)C23C(=O)NC(CC(C)C)C3C1C (stereo not drawn)	i	-3	6	i	-6.5*	i	/	/	CHT block conf=24%*;HEK293 MPD ctr=i
COC(=O)C1=C(c2cc3ccccc3o2)C[C@@H]2CC[C@H]1N2C(=O)N1CCCC1	i	8	-1	i	-6.2*	i	/	/	CHT block conf=65%*;HEK293 MPD ctr=i
COc1cc(/C=C2/C(=O)NC(=O)N(c3ccccc3)C2=O)ccc1O	i	1	1	i	i	i	/	/
C/C1=C\[C@@H](C)C/C=C/[C@H]2[C@@H]3O[C@]3(C)[C@@H](C)[C@H]3[C@H](Cc4c[nH]c5ccccc45)NC(=O)[C@]32C(=O)/C=C/C(=O)[C@@H]1O	i	5	0	-11*	i	100*	/	/
CNC(C(=O)c1ccccc1)C(OC)c1cccc([N+](=O)[O-])c1 (stereo not drawn)	i	-2	-1	i	i	i	/	/
Cc1ccc2c(c1)CC1(CN2C)C(=O)NC(=O)N(c2cc(C)ccc2C)C1=O (stereo not drawn)	i	1	-2	i	i	25*	/	/
C[C@]12CCC3C(CC[C@@H]4C[C@H](O)CC[C@]34C)C1CCC2=O (stereo partly drawn)	/	-1	2	i	/	/	/	/
COC(=O)C1=C(c2ccc(OC(F)(F)F)cc2)C[C@@H]2CC[C@H]1N2C(=O)NCCc1ccccc1	/	-1	1	i	/	/	/	/
CC(=O)c1ccc(OCC(=O)N2CCCC(N(C)Cc3ccccc3)C2)cc1 (stereo not drawn)	i	-1	-4	i	i	i	/	/
CCOc1cc2c(cc1OCC)-n1cccc1C(c1cc(C)c(OC)cc1C)NC2 (stereo not drawn)	i	0	12	i	-5*	i	/	/	CHT block conf=i;HEK293 MPD ctr=i
CC(=O)OCC[N+](C)(C)C	i	6	-3	-9.6*	-7.5*!	i	/	/	CHT block conf=25%*;HEK293 MPD ctr=i
CC(=Nc1ccccc1N)c1c(O)n(C)c(=O)n(C)c1=O	i	0	-2	i	i	i	/	/
CC(C)(C#CC(=O)O)OOC(c1ccccc1)(c1ccccc1)c1ccccc1	i	-2	6	i	i	i	/	/
CCOc1cc(/C=C2/C(=O)NC(=O)N(c3ccc(CC)cc3)C2=O)ccc1OC(=O)c1cccs1	i	9	-3	i	-6.6*	i	/	/	CHT block conf=59%*;HEK293 MPD ctr=i
